Rows were chosen to be rich in hits. Some 2.9% of all compounds tested hit in one or more screens of this group.
GLP-1R inv ag – acts as inverse agonist at human GLP-1 receptor; P43220; HEK293 GLP-1R CRE-luciferase, luminescence, 24 h; GLP-1R form is constitutively active; Potency, µM (series often up to 38.3 µM), for the others: at the highest dose activity change, negative = inhibition, actives largely listed as inhibitors; 410,000 tested, 1.6% active; AID 624417; also: potency is read from the fitted curve at half-maximal effect; % is scaled to controls: 0 for no effect and ±100 for the full control effect; nearly all actives have a fitted effect of over 55% in size
Target sequence (P43220 whole entry, looked up): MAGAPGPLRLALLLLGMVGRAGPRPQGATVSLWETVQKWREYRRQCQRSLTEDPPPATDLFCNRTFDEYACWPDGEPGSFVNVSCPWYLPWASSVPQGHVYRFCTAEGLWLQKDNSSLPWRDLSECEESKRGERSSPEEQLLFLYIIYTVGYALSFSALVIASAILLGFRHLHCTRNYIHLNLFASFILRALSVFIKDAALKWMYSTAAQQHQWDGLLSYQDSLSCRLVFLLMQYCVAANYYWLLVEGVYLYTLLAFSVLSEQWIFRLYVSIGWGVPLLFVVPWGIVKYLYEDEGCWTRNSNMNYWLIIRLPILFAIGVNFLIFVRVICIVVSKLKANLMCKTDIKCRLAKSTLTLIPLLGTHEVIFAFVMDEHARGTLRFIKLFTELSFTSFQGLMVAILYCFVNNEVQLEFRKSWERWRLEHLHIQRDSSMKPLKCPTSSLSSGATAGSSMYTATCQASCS
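Inverse agonism was detected as reduced cAMP-driven luciferase luminescence after 24 h compound treatment. The cells were HEK293 clones expressing constitutively active human GLP-1R with the reporter. Reporter-only and GPR119 cell lines served as counterscreen controls.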
GLP1R ag – activates the human GLP-1 receptor | HEK293 GLP-1R CRE-luciferase, luminescence, 4-6 h; cells express a hypersensitive GLP-1R form | Potency, µM (doses to about 45.6 µM), inactives show top-dose activation, actives largely listed as activators | 380,000 tested, 0.007% active | AID 624172; also: potency is read from the fitted curve at half-maximal effect; % of control where 0% means no effect
p53 reactivation – mutant p53 re-activation in reporter cells; H1299 p53-A138V BP100-luciferase reporter, luminescence, 24 h; Potency, µM (highest dose often 92.2 µM), for inactives: at the highest dose activity change, positive = activation, hits mostly activators; 320,000 tested, 0.063% active; AID 504706; also: potency is read from the fitted curve at half-maximal effect; % of control where 0% means no effect; nearly all actives have a fitted effect of over 45% in size
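p53-null H1299 cells stably carrying temperature-sensitive p53-A138V and a BP100-luciferase reporter were pinned with compounds (4-point, 1:5 series) and held 24 hrs at 37 deg C. Luminescence was read 10 min after detection reagent.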
GLP1R cytotox – cytotoxicity counter-screen for GLP-1 receptor inverse agonists; HEK293 cAMP-luciferase reporter cells, luminescence, 24 h; Potency, µM (highest dose often 38.3 µM), for the others: at the top dose activity change, negative = inhibition, usual class: inhibitors; 410,000 tested, 0.13% active; AID 624418;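 also: loss of luciferase light is scored as toxicity; potency is read from the fitted curve at half-maximal effect; % is scaled to controls: 0 for no effect and ±100 for the full control effect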
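Compound-treated cells are incubated 24 hr at 37 deg C under 5% CO2 after a 12 hour attachment period, then luciferase detection reagent is added and luminescence is measured following 12 min at room temperature; lowered signal indicates toxicity.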
ClpP mod – qHTS Assay for Activators of ClpP. ATP-dependent Clp protease proteolytic subunit (Bacillus subtilis (strain 168)), P80244. purified B. subtilis ClpP, FRET peptide cleavage, 20 min. Potency, µM (titrated, usually from 57.5 µM), without a hit: at the highest dose activity change, negative = active. 340,000 tested, 1.9% active. AID 651965, 2013; active = well fitted falling curve with a large enough effect; inconclusive = small, poorly fitted or top-dose-only effect; inactive = no such curve, though single readings can be large or run the other way; also: potency is read from the fitted curve at half-maximal effect; the source files actives as falling curves though it sought activators and does not explain the sign; nearly all actives have a fitted effect of over 65% in size
Target sequence (P80244 whole entry, looked up): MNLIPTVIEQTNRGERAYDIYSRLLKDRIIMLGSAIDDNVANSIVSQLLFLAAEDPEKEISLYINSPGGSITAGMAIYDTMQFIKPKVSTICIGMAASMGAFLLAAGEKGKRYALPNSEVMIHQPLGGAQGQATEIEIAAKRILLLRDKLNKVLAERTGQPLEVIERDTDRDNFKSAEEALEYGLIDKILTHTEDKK
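Buffer: 100 mM Tris/HCl pH8, 100 mM KCl, 0.05% low protease BSA, 2.5% glycerol, 0.01% Tween-20. ClpP 10 microg/mL final; 20 min RT; delta FRET normalized to ADEP and DMSO controls.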
LDHA block – LDHA (human) enzyme inhibition | P00338 | purified LDHA, NADH/diaphorase-resazurin fluorescence; active compounds read low | activity change, % (values are at about 110 or 230 µM) | 480,000 tested, 0.15% active; in the data active = activity change below about -30%; inconclusive = mostly about -25% to -30%;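 also: plate controls were DMSO wells for no effect and wells without enzyme for full effect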
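Remaining NADH was detected by diaphorase (0.133 mg/mL) converting 37 µM resazurin to fluorescent resorufin, read at 0 and 20 minutes. The preceding 5-minute room-temperature reaction used 2 nM LDHA, 0.2 mM sodium pyruvate and 0.06 mM NADH at pH 7.4.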
* hit, by the source's call; i = inactive; ? = inconclusive; . = no result shown; ! = not active in a repeat. Unless noted, calls follow the shape of the dose curve; as a rule, active = well fitted curve in the direction sought with a large enough effect; inconclusive = small, poorly fitted or top-dose-only effect, or another doubt; inactive = no such curve, though single readings can be large; an effect the other way counts as inactive or inconclusive.

SMILES	GLP-1R inv ag	GLP1R ag	p53 reactivation	GLP1R cytotox	ClpP mod	LDHA block
CCN(c1ccccc1)S(=O)(=O)c1cc(C(=O)Nc2ccc(F)c(F)c2)ccc1F	1.41µM*	-2.5%	9.8%	?	-3.1%	-3.5
CC(C)CCNC(=O)[C@H](CSCc1ccccc1)N1Cc2ccccc2C1=O	?	8.9%	-4.4%	-8.9%	1.1%	-1.3
COCCNC(=O)c1c(N)n(CCCn2ccnc2)c2nc3ccccc3nc12	9.6%	5.5%	-2.9%	i	15.8µM*	-2.1
COc1ccc(C2CCc3cc4c(cc3C2=NOC(C)=O)OCO4)cc1OC (centres undefined)	?	15.0%	.	17.7%	-16.2%	7.5
O=C(NCc1ccccc1)C(c1ccccc1)n1c(=O)c(-c2cc3ccccc3[nH]2)nc2ccccc21 (centres undefined)	?	.	.	i	3.2%	-3.7
O=C(N/N=C/C=C\c1ccccc1[N+](=O)[O-])c1cc(-c2ccccc2)nc2ccccc12	9.2%	-3.6%	11.3%	-7.6%	-2.0%	-3.5
CCCC(=O)NC(c1ccccc1Cl)c1c(O)ccc2ccccc12 (centres undefined)	7.08µM*	-14.7%	0.4%	?	?	-6.9
COC(=O)c1ccc2nc(-c3ccc(S(C)(=O)=O)cc3)cn2c1	-6.1%	1.3%	10.4%	17.9%	1.9%	-1.2
FC(F)(F)c1cccc(NC(=S)N2CCSC2c2ccc(Br)cc2)c1 (centres undefined)	.	.	.	.	.	-4.0
Cc1cc(-c2ccc(Cl)cc2)oc(=O)c1NC(=O)c1ccccc1	3.8%	6.5%	3.6%	7.3%	?	-2.1
COc1ccc(-n2c(SC(CN3CCCCC3)CN3CCCC3=O)nc3ccccc3c2=O)cc1 (centres undefined)	?	6.3%	-1.3%	-9.8%	-2.1%	-2.9
CCc1ccc2c(CN3CCN(Cc4ccccc4)CC3)cc(=O)oc2c1	8.91µM*	22.1%	-3.0%	16.7%	.	-3.4
CCOC(=O)C1=C(C)NC(=O)CC1C(=O)Nc1cc(Cl)cc(Cl)c1 (centres undefined)	.	.	.	.	.	-60.9*
Cc1oc(-c2ccccc2)cc1C(=O)Nc1cccc2ccccc12	10µM*	-11.4%	?	-18.1%	-2.0%	-0.5
O=C(NCc1cccnc1)/C(=C/c1ccc(-c2ccc(Cl)cc2)o1)S(=O)(=O)c1ccccc1	?	-14.0%	-11.3%	?	-3.6%	1.2
CCOc1ccc2[nH]c(=O)c(CN(Cc3ccccc3OC)C(=O)c3ccccc3)cc2c1	0.0%	4.6%	5.3%	?	31.6µM*	-13.1
CCCCc1cc(=O)oc2cc(OCc3nn[nH]n3)c(Cl)cc12	-23.5%	-18.1%	5.7%	2.0%	28.2µM*	-1.2
CC(C)C[C@H](N)c1cn([C@@H](Cc2cc3ccccc3[nH]2)C(=O)N2CCNCC2)nn1	6.3%	-3.4%	-0.9%	24.5%	-3.3%	0.1
COC(=O)c1ccc(C2=NOC(C)(c3sc(-c4ccccc4)nc3C)C2)cc1 (centres undefined)	19.1%	21.0%	7.0%	2.0%	-7.4%	0.3
Cc1cc(C)n2c(Nc3ccc4c(c3)OCCO4)c(CC(C)C)nc2n1	26.9%	1.0%	.	-7.5%	0.0%	2.0
COc1ccccc1CN(Cc1nc2ccccc2c(=O)[nH]1)C(=O)Nc1ccccc1C	0.0%	3.4%	4.9%	?	-2.2%	-7.9
COc1ccc(-n2c(N)c(C(=O)NCc3ccco3)c3nc4ccccc4nc32)cc1	?	-2.1%	-4.9%	34.8%	31.6µM*	-2.6
O=C(NCCCN1CCOCC1)c1cc2c(=O)[nH]c3ccccc3c2s1	22.0%	0.2%	-11.4%	-2.8%	-9.8%	-1.2
Oc1[nH]c2ccc(Br)cc2c1N=NC(=S)NCC1CCCO1 (centres undefined)	13.3%	1.5%	0.3%	?	.	1.0
CC(CNC(=O)c1ccc2nc(Cc3ccccc3)oc2c1)c1ccccc1 (centres undefined)	11.2µM*	.	.	-13.3%	-0.3%	3.7
SMILES	GLP-1R inv ag	GLP1R ag	p53 reactivation	GLP1R cytotox	ClpP mod	LDHA block
CCCCCNC(=O)c1cccc(S(=O)(=O)N2CC3(C)CC2CC(C)(C)C3)c1 (centres undefined)	6.31µM*	2.2%	-1.6%	-10.3%	-0.7%	-4.4
CCOc1ccc(S(=O)(=O)NCc2ccc(F)cc2)c2cccnc12	13.3%	28.4%	-6.3%	17.8%	25.1µM*	4.0
Cc1c(C=NNc2ccccc2)[nH]c(=O)[nH]c1=O	?	1.9%	.	?	2.3%	-9.1
Cc1cccc(N/C(N)=N/c2nc(C)cc(C)n2)c1	-22.1%	-16.4%	-3.6%	-22.8%	31.6µM*	11.2
Nc1ccccc1Sc1c[nH]c2ccccc12	?	2.9%	10.0%	3.5%	-1.4%	0.0
CCOC(=O)C1CCCN(CC(=O)Nc2c(C(=O)OC)[nH]c3ccc(C)cc23)C1 (centres undefined)	-9.9%	4.3%	-13.4%	?	31.6µM*	-2.0
CC1CCCCN1C(=O)Cc1ccc(Cl)cc1 (centres undefined)	?	1.5%	27.2%	-6.5%	-0.7%	-2.9
Cc1sc2ncnc(Sc3nnnn3-c3ccccc3)c2c1C	11.6%	-3.3%	-22.2%	-23.0%	31.6µM*!	-1.5
Cc1nccn1C(c1ccccc1)c1ccccc1	-23.3%	13.0%	.	-7.7%	.	-33.5*
O=S(=O)(O)Sc1ccccc1	-8.5%	-0.4%	.	8.2%	-2.5%	-0.9
OCCN1CCN(c2ncnc3c2c(-c2ccccc2)cn3-c2ccc(Br)cc2)CC1	10µM*	14.3%	0.1%	?	1.0%	0.0
COC(=O)c1ccc(N2Cc3ccccc3/C2=N\C(=O)Nc2ccccc2)cc1	10.1%	-7.4%	6.7%	-4.9%	17.8%	-4.5
CCC(CC)C(=O)N1N=C(c2ccc(NS(C)(=O)=O)cc2)CC1c1ccccc1 (centres undefined)	?	22.3%	-6.5%	-9.7%	3.3%	-18.3
CCC(C)NC(=O)[C@H](CSCc1ccccc1)N1Cc2ccccc2C1=O (some centres undefined)	11.2µM*	-6.2%	-8.7%	-1.8%	0.9%	5.6
O=C(Nc1ccc2c(c1)OCO2)C1CC(=O)N(c2ccc3c(c2)OCCO3)C1 (centres undefined)	-10.0%	9.5%	-4.7%	-3.4%	.	-0.1
COC(=O)N1CCc2c(sc(NC(=O)C3COc4ccccc4O3)c2C(N)=O)C1 (centres undefined)	4.7%	20.2%	4.1%	-11.0%	2.4%	-7.3
N#Cc1nc(-c2ccc(COc3ccc(Cl)cc3)o2)oc1N1CCN(c2ccccc2)CC1	7.9%	.	.	20.5%	-8.1%	-8.9
Clc1ccc(-c2nnc(-c3ccco3)o2)cc1	5.2%	-4.9%	?	6.2%	11.5%	-2.2
O=C(OCc1cccc(F)c1)c1ccc2c(=O)n3c(nc2c1)CCC3	8.8%	7.7%	3.4%	1.0%	.	0.7
COc1ccccc1Nc1ncc2c(n1)CCN(Cc1cc(F)cc(F)c1)C2	-5.4%	.	.	-2.1%	-12.1%	-3.8
